The record followed here is PubChem BioAssay (NCATS).

Inconclusive results are not listed. Active and inactive are the calls of the source. Unless noted, calls come from the whole dose curve.

In experiment [1] the target is RecQ-like DNA helicase BLM (Homo sapiens) (UniProt P54132). As to the kind of experiment: qHTS Validation Assay for Inhibitors of Bloom's syndrome helicase (BLM) (AID 2364; active = well fitted curve in the direction sought with a large enough effect; an effect the other way counts as inactive or inconclusive; note: potency is the fitted concentration of half-maximal effect). Summed up:
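Forked 20-bp duplex substrate (200 nM, TAMRA/BHQ-2) plus 2 mM ATP added after 15 min compound preincubation with 50 nM enzyme, pH 8.0, poly(dI-dC) 2.5 ug/ml. Strand separation followed by fluorescence (525/598 nm) over 2 h, normalized to enzyme-free and DMSO controls.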

A short description of experiment [2]: Validation screen for inhibitors of Lassa infection (AID 463096). Note: % is set by controls: 0 for no effect and ±100 for the full control effect.
Experiment [3] concerns the target Thioredoxin reductase 1, cytoplasmic (Rattus norvegicus) (UniProt O89049). The experiment can be described thus: qHTS Assay for Substrates of Mammalian Selenoprotein Thioredoxin Reductase 1 (TrxR1) (AID 488772; active = well fitted curve in the direction sought with a large enough effect; an effect the other way counts as inactive or inconclusive;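 note: 0% is about no effect; a drop in NADPH fluorescence below the no-compound background marks a TrxR1 substrate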). The gist of the method:
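In this dual-purpose format, potential substrates are identified from the first fluorescence read after selenite addition, not from the 8-minute delta. Rat enzyme is preincubated with NADPH and then with compound at ~22 deg C.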

Experiment [4] has as its target M-phase phosphoprotein 8 (Homo sapiens) (UniProt Q99549). As to the kind of experiment: qHTS Validation Assay for Inhibitors for MPP8 Chromodomain Interactions with Methylated Histone Tails (AID 488949; active = well fitted curve in the direction sought with a large enough effect; an effect the other way counts as inactive or inconclusive;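 note: AlphaScreen signal from MPP8 chromodomain bound to biotinylated H3K9me3 peptide; top concentration of the series differs between compounds; % is set by controls: 0 for no effect and ±100 for the full control effect; nearly all actives have a fitted effect of over 55% in size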). The gist of the method: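 Disruption of the preformed MPP8–trimethyl-H3K9 peptide complex (both 50 nM, 30 min, RT) is measured after 30 min compound exposure, using AlphaScreen proximity beads; aurintricarboxylic acid titration serves as plate control.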

Experiment [5] is described as follows: Validation screen for small molecules that induce genotoxicity in human embryonic kidney (HEK293T) cells expressing luciferase-tagged ELG1 (AID 493106; active = well fitted curve in the direction sought with a large enough effect; an effect the other way counts as inactive or inconclusive; note: 0% is about no effect). The gist of the method:
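Cells were dispensed at 2,000 per well, then 23 nL compound or DMSO was pinned in. After 16 hr at 37 °C and 5% CO2, ONE-Glo reagent was added. Luciferase activity was measured following 30 min at room temperature.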

Experiment [6] is described as follows: Inducers of the Endoplasmic Reticulum Stress Response (ERSR) in human glioma: Validation (AID 504836; active = well fitted curve in the direction sought with a large enough effect; an effect the other way counts as inactive or inconclusive; note: 0% is about no effect). Summed up:
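ERSR induction read as luciferase luminescence (Bright-Glo, 10 min at room temperature) in stably transfected human U87-MG glioma cells exposed to compounds for 16 h, using GRP78 as sensor.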

The target in experiment [7] is Ubiquitin carboxyl-terminal hydrolase 1 (Homo sapiens) (UniProt O94782). As to the kind of experiment: Inhibitors of USP1/UAF1: Pilot qHTS (AID 504865; active = well fitted curve in the direction sought with a large enough effect; an effect the other way counts as inactive or inconclusive;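 note: rhodamine fluorescence freed from ubiquitin-rhodamine substrate followed over time; top concentration of the series differs between compounds; % is set by controls: 0 for no effect and ±100 for the full control effect; nearly all actives have a fitted effect of over 35% in size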). Summed up: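 Kinetic fluorescence assay: 1nM USP1/UAF1, 15 min compound preincubation, then 150nM Ub-Rho; 480/540 nm.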
The target in experiment [8] is Bile acid receptor (Homo sapiens) (UniProt Q96RI1). As to the kind of experiment: qHTS assay for small molecule agonists of farnesoid X receptor signaling (AID 588527).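 Note: 0% = vehicle basal and 100% = reference agonist.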 The conditions noted are these: HEK293T FXR-UAS-bla, beta-lactamase ratio, 16 h; activation: stronger effect = higher value. The gist of the method:
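FXR-UAS-bla HEK293T cells (10% dialyzed FBS) preincubated 5-7 h at 37 C, then compounds at up to 92 uM for 16 h at 37 C. CCF4 beta-lactamase read-out after 2 h RT. Normalized to chenodeoxycholic acid (100 uM) and DMSO; Hill fit gave EC50 and efficacy.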

Experiment [9] can be described thus: qHTS assay for small molecule agonists of the antioxidant response element (ARE) signaling pathway (AID 651741; active = well fitted activation curve with a large enough effect in the signal ratio; the % refers to the signal ratio; note: potency is the fitted concentration of half-maximal effect). The gist of the method: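 Beta-lactamase reporter under ARE control in HepG2 cells, 2,000 per well, was induced by 16 h compound treatment at 37 C. Read-out was fluorescence from LiveBLAzer B/G FRET substrate after 2 h at room temperature.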
Experiment [10] can be described thus: qHTS assay for small molecule activators of the p53 signaling pathway (AID 651743; active = well fitted activation curve with a large enough effect in the signal ratio, not every such curve was filed as active; the % refers to the signal ratio; note: potency is the fitted concentration of half-maximal effect). The conditions noted are these: HCT-116 p53RE-bla, beta-lactamase FRET ratio, 16 h; activation: stronger effect = higher value. The gist of the method: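 After 16 hours compound treatment at 37 C, HCT-116 cells stably expressing p53RE-driven beta-lactamase were loaded with LiveBLAzer B/G FRET substrate for 2 hours at room temperature. Fluorescence intensity served as the p53 activation read-out.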

Experiment [11] has as its target Arylsulfatase A (Homo sapiens) (UniProt P15289). The experiment can be described thus: qHTS screen for enhancers of Arylsulfatase A (ASA1): LOPAC Validation Assay (AID 720538; active = well fitted curve in the direction sought with a large enough effect; an effect the other way counts as inactive or inconclusive; note: 0% is about no effect). The gist of the method:
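First, ASA-I179S fibroblasts from an MLD patient adhered for 6 hrs. Next, compounds were added for 48h. Then pNCS substrate (0.5mM final) with lysis buffer reacted 14h at room temperature before NaOH stop and fluorescence measurement.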

The nature of experiment [12]: qHTS for Inhibitors of the Functional Ribonucleoprotein Complex (vRNP) of Lassa (LASV) Arenavirus: LASV Primary Screen - GLuc reporter signal (AID 1347082; calls by dose curve; tested in HEK293 reporter line; note: nearly all actives have a fitted effect of over 60% in size; note: potency is the fitted concentration of half-maximal effect; for activity change, negative = inhibition: % is set by controls: 0 for no effect and ±100 for the full control effect).
A short description of experiment [13]: qHTS for Inhibitors of the Functional Ribonucleoprotein Complex (vRNP) of Lassa (LASV) Arenavirus: Viability assay - alamar blue signal for LASV Primary Screen (AID 1347083; calls by dose curve; tested in HEK293 reporter line; note: nearly all actives have a fitted effect of over 80% in size; note: potency is the fitted concentration of half-maximal effect).
Experiment [14] is described as follows: qHTS for Inhibitors of the Functional Ribonucleoprotein Complex (vRNP) of Lymphocytic Choriomeningitis Arenaviruses (LCMV): Viability assay - alamar blue signal for LCMV Primary Screen (AID 1347085; calls by dose curve; tested in HEK293 reporter line; note: nearly all actives have a fitted effect of over 80% in size; note: potency is the fitted concentration of half-maximal effect).
The target of experiment [15] is Nucleoprotein (Lymphocytic choriomeningitis virus (strain Armstrong)) (UniProt P09992). The experiment can be described thus: qHTS for Inhibitors of the Functional Ribonucleoprotein Complex (vRNP) of Lymphocytic Choriomeningitis Arenaviruses (LCMV): LCMV Primary Screen - GLuc reporter signal (AID 1347086). For activity change, negative = inhibition: % is set by controls: 0 for no effect and ±100 for the full control effect. Note: nearly all actives have a fitted effect of over 70% in size. Note: potency is the fitted concentration of half-maximal effect.
Experiment [16] is described as follows: Cytotoxicity counterscreen for inhibitors of SARS-CoV-2 cell entry (AID 1645845). Note: nearly all actives have a fitted effect of over 50% in size. Summed up:
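ATP-content luminescence (ATPLite 1step, 15 min RT) read after 48 h compound exposure of Expi293F cells stably expressing human ACE2; normalized to cells-only wells and media-only wells.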

Experiment [17] can be described thus: Primary qHTS to identify inhibitors of SARS-CoV-2 cell entry (AID 1645846). Note: nearly all actives have a fitted effect of over 45% in size. Note: potency is the fitted concentration of half-maximal effect. The conditions noted are these: activity change, negative = inhibition: at 57.1 µM (top of the series) unless noted. The gist of the method:
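Data are normalized to wells receiving SARS-CoV-2-S pseudoparticles and those given bald particles. Entry signal was luciferase luminescence in stable hACE2 Expi293F cells, 48 hr post-infection, after 1 hr compound pretreatment.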

The target in experiment [18] is Alpha-galactosidase (Coffea arabica) (UniProt Q42656). As to the kind of experiment: Counterscreen for Glucocerebrosidase Inhibitors: qHTS Assay for Coffee Bean alpha-Galactosidase at pH 4.5 (AID 957; active = well fitted curve in the direction sought with a large enough effect; an effect the other way counts as inactive or inconclusive;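 note: plate controls were enzyme alone for no effect and no enzyme for full effect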). The gist of the method:
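Enzyme is added first (2 nM final), then compounds titrated from 0.7 nM to 77 uM, then 80 uM 4-methylumbelliferyl alpha-D-galactopyranoside; after 20 min at room temperature a pH 10 NaOH/glycine stop precedes fluorescence reading at 365/440 nm.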

Experiment [19] has the same target. As to the kind of experiment: Counterscreen for Glucocerebrosidase Inhibitors: qHTS Assay for Coffee Bean alpha-Galactosidase at pH 5.9 (AID 998; active = well fitted curve in the direction sought with a large enough effect; an effect the other way counts as inactive or inconclusive;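 note: plate controls were uninhibited enzyme for no effect and no-enzyme basal signal for full effect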). The gist of the method:
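Fluorogenic 4-MU substrate hydrolysis, 80 uM substrate and 2 nM coffee bean alpha-galactosidase, pH 5.9 citrate buffer, 20 min at room temperature, then NaOH/glycine stop. Titration 0.7 nM–77 uM, normalized to no-enzyme and enzyme controls, AC50 via Hill equation.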

For experiment [20], the target named is Cytochrome P450 3A4 (Homo sapiens) (UniProt P08684). The experiment can be described thus: qHTS Assay for Inhibitors and Substrates of Cytochrome P450 3A4 (AID 884; active = well fitted curve in the direction sought with a large enough effect; an effect the other way counts as inactive or inconclusive; note: potency is the fitted concentration of half-maximal effect; nearly all actives have a fitted effect of over 50% in size). The gist of the method:
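Luminescent readout of luciferin produced by CYP3A4 (20 nM) dealkylation of Luciferin-PPXE, 25 uM (its KM). NADPH-driven reaction ran 60 min at RT after 10 min compound preincubation; data scaled to 57 uM ketoconazole as 100% inhibition.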

Experiment [21] has the same target. The experiment can be described thus: qHTS Assay for Activators of Cytochrome P450 3A4 (AID 885; active = well fitted curve in the direction sought with a large enough effect; an effect the other way counts as inactive or inconclusive; note: nearly all actives have a fitted effect of over 65% in size). Summed up: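 Human CYP3A4 dealkylates Luciferin-PPXE to luciferin, which luciferase detection converts to light. Substrate was at its KM (25uM), buffer 200mM KPO4, reaction 60 min at RT.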
A short description of experiment [22]: VSVG counterscreen qHTS to identify inhibitors of SARS-CoV-2 cell entry (AID 1645847). Note: potency is the fitted concentration of half-maximal effect; nearly all actives have a fitted effect of over 65% in size. The gist of the method:
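Counterscreen using VSV-G (not spike) pseudotyped MLV particles on ACE2-expressing Expi293F cells after 1 h compound preincubation; infection ran 48 h at 37 °C. Data normalized to VSV-G PP and bald-PP wells.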

In experiment [23] the target is DNA repair nuclease/redox regulator APEX1 (Homo sapiens) (UniProt P27695). The experiment can be described thus: qHTS Validation Assay for Inhibitors of the Human Apurinic/apyrimidinic Endonuclease 1 (APE1) (AID 1705; active = well fitted curve in the direction sought with a large enough effect; an effect the other way counts as inactive or inconclusive;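 note: TAMRA fluorescence gain over two minutes as APE1 cuts a quenched THF abasic duplex; % is set by controls: 0 for no effect and ±100 for the full control effect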). Summed up: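 Endonuclease activity of human APE1 is followed as dequenching when the enzyme incises a tetrahydrofuran abasic site in a short duplex labelled 5'-TAMRA/3'-BHQ-2 (50 nM final), after 15 min enzyme–compound preincubation at room temperature.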

Experiment [24] in a line: qHTS for differential inhibitors of proliferation of Plasmodium falciparum line 3D7 (AID 1876; active = well fitted curve in the direction sought with a large enough effect; an effect the other way counts as inactive or inconclusive; note: potency is the fitted concentration of half-maximal effect).
Experiment [25] addresses Chromobox protein homolog 1 (Homo sapiens) (UniProt P83916). As to the kind of experiment: qHTS Validation Assay for Inhibitors of HP1-beta Chromodomain Interactions with Methylated Histone Tails (AID 488953; active = well fitted curve in the direction sought with a large enough effect; an effect the other way counts as inactive or inconclusive; note: potency is the fitted concentration of half-maximal effect; nearly all actives have a fitted effect of over 50% in size). The gist of the method: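 Disruption of preformed HP1-beta:H3K9me3 peptide complexes (both 50 nM, PBS pH 7.4 with 0.01% Tween-20) is measured by AlphaScreen after 30 min compound exposure at room temperature, using streptavidin donor and nickel chelate acceptor beads at 10 ug/mL final.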

Sequence of Alpha-galactosidase (Coffea arabica) (Q42656 whole entry, looked up): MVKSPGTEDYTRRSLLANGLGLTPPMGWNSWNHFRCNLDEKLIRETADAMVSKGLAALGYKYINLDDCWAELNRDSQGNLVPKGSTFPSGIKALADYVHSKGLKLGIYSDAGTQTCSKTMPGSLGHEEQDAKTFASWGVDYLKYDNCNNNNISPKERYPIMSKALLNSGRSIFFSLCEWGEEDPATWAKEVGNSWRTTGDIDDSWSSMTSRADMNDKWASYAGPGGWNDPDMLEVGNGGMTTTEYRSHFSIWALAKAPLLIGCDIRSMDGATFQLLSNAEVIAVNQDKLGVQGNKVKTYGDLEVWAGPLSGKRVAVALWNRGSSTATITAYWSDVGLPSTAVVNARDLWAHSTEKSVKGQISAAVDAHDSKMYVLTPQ
Sequence of Nucleoprotein (Lymphocytic choriomeningitis virus (strain Armstrong)) (P09992 whole entry, looked up): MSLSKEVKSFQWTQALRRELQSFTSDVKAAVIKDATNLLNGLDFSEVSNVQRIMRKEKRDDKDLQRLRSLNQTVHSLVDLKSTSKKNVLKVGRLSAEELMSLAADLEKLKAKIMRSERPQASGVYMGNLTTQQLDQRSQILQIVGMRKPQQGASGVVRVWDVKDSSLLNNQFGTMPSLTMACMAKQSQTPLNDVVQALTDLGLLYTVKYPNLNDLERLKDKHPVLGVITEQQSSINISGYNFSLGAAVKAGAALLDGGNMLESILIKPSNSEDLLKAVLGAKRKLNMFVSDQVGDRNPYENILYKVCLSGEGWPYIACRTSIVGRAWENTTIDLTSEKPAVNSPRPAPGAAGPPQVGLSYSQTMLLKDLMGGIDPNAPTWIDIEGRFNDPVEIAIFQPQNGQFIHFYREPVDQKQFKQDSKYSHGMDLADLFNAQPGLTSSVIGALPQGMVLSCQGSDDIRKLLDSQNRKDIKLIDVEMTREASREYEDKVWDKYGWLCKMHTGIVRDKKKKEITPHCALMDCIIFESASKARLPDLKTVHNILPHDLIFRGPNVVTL
Sequence of Arylsulfatase A (Homo sapiens) (P15289 whole entry, looked up): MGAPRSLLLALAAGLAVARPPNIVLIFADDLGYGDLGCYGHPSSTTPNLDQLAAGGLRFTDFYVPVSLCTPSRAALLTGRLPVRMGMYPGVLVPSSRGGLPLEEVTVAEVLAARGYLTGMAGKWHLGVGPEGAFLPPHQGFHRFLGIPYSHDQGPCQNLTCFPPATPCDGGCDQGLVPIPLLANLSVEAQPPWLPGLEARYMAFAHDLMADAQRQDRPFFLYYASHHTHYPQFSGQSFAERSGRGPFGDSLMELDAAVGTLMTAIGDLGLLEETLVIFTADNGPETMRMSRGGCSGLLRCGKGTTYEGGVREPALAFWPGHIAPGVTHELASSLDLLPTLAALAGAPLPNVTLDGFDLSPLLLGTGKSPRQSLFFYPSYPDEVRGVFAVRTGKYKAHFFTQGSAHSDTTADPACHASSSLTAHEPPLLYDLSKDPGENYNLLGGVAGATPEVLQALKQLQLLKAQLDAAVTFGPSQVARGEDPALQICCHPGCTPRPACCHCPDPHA
Sequence of Cytochrome P450 3A4 (Homo sapiens) (P08684 whole entry, looked up): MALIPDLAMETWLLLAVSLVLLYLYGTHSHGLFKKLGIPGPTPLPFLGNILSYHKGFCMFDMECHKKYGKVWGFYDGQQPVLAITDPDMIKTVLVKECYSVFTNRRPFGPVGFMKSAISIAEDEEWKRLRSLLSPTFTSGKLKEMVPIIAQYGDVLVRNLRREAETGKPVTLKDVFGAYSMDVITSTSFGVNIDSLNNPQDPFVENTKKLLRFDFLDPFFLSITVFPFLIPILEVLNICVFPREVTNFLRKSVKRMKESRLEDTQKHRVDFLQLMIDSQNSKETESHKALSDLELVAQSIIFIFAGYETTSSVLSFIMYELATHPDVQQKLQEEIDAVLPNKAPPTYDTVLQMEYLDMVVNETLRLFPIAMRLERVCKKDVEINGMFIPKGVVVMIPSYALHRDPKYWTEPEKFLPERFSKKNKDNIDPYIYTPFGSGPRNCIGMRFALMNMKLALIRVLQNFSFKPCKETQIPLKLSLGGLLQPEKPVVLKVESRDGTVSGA
Sequence of M-phase phosphoprotein 8 (Homo sapiens) (Q99549 whole entry, looked up): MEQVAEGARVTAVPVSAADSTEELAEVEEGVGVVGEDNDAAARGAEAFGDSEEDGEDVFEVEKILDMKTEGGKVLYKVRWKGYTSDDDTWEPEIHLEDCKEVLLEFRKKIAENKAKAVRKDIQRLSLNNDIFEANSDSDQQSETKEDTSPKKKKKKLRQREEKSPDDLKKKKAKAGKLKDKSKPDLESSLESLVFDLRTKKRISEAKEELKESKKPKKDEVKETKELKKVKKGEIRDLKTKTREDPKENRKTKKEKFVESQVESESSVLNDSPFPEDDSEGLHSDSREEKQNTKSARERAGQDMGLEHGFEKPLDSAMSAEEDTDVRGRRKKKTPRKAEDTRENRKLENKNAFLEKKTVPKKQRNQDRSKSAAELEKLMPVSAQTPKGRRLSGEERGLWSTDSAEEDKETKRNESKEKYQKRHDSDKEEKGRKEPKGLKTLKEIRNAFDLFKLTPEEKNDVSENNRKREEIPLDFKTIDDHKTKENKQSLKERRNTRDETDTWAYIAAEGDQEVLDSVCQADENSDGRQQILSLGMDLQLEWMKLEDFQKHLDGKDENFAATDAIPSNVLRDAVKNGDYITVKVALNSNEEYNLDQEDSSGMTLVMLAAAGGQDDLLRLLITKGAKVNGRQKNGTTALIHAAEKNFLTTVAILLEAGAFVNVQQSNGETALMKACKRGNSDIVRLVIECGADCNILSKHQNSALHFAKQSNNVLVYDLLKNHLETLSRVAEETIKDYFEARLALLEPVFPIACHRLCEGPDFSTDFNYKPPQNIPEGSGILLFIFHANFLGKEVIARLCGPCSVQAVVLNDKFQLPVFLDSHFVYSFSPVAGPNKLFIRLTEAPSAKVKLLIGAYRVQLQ
Sequence of DNA repair nuclease/redox regulator APEX1 (Homo sapiens) (P27695 whole entry, looked up): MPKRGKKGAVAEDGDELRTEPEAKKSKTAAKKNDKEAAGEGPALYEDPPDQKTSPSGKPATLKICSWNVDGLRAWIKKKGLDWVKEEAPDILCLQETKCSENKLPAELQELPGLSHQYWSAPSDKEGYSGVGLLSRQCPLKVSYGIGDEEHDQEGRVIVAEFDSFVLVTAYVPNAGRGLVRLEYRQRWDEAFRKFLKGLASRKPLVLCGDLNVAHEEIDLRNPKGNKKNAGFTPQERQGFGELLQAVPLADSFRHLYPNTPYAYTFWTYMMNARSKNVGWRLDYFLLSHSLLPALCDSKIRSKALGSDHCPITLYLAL
Sequence of Ubiquitin carboxyl-terminal hydrolase 1 (Homo sapiens) (O94782 whole entry, looked up): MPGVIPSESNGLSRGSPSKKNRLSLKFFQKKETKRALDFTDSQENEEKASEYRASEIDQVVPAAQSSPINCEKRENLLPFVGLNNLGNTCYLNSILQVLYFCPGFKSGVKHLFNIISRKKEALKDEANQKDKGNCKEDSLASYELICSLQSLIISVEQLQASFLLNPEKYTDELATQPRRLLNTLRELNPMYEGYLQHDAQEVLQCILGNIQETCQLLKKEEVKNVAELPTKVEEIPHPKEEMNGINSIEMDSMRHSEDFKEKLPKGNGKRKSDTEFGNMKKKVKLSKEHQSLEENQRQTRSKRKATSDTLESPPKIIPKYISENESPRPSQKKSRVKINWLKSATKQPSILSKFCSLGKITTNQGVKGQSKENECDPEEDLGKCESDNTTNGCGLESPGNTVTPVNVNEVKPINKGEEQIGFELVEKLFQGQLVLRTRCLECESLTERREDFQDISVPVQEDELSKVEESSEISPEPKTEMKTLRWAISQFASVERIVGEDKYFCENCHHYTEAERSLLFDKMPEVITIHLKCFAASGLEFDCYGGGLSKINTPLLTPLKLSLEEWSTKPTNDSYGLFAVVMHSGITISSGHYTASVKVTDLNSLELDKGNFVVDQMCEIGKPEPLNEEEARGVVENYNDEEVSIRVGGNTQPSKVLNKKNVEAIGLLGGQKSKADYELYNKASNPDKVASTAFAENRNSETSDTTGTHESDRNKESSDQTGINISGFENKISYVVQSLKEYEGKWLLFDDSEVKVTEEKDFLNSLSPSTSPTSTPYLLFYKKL
Sequence of Bile acid receptor (Homo sapiens) (Q96RI1 whole entry, looked up): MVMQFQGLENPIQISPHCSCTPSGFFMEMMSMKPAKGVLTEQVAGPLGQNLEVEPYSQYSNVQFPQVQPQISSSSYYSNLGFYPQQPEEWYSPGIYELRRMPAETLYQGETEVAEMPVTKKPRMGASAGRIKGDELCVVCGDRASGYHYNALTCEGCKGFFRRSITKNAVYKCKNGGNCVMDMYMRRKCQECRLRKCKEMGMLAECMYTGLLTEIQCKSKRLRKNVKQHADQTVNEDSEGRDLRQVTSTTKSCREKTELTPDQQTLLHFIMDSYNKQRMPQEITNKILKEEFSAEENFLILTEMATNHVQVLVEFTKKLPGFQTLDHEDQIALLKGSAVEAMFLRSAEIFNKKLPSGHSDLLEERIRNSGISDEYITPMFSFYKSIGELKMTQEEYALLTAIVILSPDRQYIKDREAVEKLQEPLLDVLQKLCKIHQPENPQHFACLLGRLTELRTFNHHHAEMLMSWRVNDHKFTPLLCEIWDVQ
Sequence of Chromobox protein homolog 1 (Homo sapiens) (P83916 whole entry, looked up): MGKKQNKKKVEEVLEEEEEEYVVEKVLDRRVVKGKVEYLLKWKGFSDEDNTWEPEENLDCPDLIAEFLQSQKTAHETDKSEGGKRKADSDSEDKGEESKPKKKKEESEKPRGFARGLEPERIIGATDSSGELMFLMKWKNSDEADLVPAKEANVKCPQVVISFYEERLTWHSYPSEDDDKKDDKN

As to `Nc1nc(N)c2nc(CNc3ccc(C(=O)NC(CCC(=O)O)C(=O)O)cc3)cnc2n1` (stereo unspecified), the Potency is 20000 nM (active) in experiment [1], 77 nM (active) in [9] and 100 nM (active) in experiment [10]. In addition, the Potency entry in experiment [2], in [4], in experiment [7], in [11], in experiment [12] and in [13] was “inactive” throughout. Besides, the Potency entry in [14], in experiment [15], in experiment [16] and in experiment [17] was “inactive” in each case. For the same compound, the call in experiment [3], in experiment [5] and in experiment [6] was inactive. For the same compound, the activation in [8] was 1.76% (inactive).

With `CCN1/C(=C/C(C)=O)Sc2ccc(OC)cc21`, the compound was called inactive in experiment [18], in [19] and in [6]. Besides, the Potency entry in experiment [2], in [12], in experiment [13], in [14], in experiment [15] and in experiment [16] was “inactive” in each case. Besides, in [17], the activity change, negative = inhibition is -1.33%.

Consider `CCCCS(=N)(=O)CCC(N)C(=O)O` (stereo unspecified), for which the Potency result in experiment [2], in experiment [12], in experiment [13], in experiment [14], in experiment [15] and in [16] was “inactive” in each case. The Potency entry in [17] was “inactive”. Further, in experiment [6], the compound was called inactive.

Take `COc1cc(SC)ccc1C(=O)N1CCC(Cc2ccccc2)CC1`: in experiment [6], the compound was called inactive. Further, the Potency entry in [12], in experiment [13], in experiment [14], in experiment [15] and in experiment [16] was “inactive” each time.

Regarding `Oc1ccc(-c2nc(-c3ccc(F)cc3)c(-c3ccncc3)[nH]2)cc1`, the figures for the Potency in experiment [20] and in [22] were 1000 nM (active) and 3040 nM (active), respectively. In addition, the Potency result in experiment [21], in experiment [12], in [13], in experiment [14], in experiment [15] and in experiment [16] was “inactive” throughout. Further, the compound was classed as inactive in experiment [18], in [19] and in experiment [6].

With `Nc1ncnc2c1c(-c1cnc3[nH]ccc3c1)nn2C1CCCC1`, the Potency in [12] is 6850 nM (active); in [13] it was 1720 nM (active); in [14], 2170 nM (active); in [15], 6110 nM (active); in experiment [17], 10000 nM (active).

As to `COC[C@H](NC(=O)c1cnc(C)s1)C(=O)N[C@@H](COC)C(=O)N[C@@H](Cc1ccccc1)C(=O)[C@@]1(C)CO1`, the Potency is 273 nM (active) in experiment [12], 685 nM (active) in [13], 685 nM (active) in experiment [14] and 769 nM (active) in [15]. In experiment [17], the activity change, negative = inhibition is -97.7%.

On to `Oc1cc(O)cc(/C=C/c2ccc(O)c(O)c2)c1`, for which the Potency result in [2], in [12], in [13], in [14] and in [15] was “inactive” throughout. In addition, the compound was classed as inactive in experiment [6]. Also, the activity change, negative = inhibition in experiment [17] was -97.4%.

`NO`: the call in [18], in experiment [19] and in [6] was inactive. Further, the Potency result in [23], in experiment [2], in [11], in experiment [12], in experiment [13] and in experiment [14] was “inactive” in each case. For the same compound, the Potency entry in experiment [15] is “inactive”. The Potency is 12600 nM (active) in experiment [24] and 6 nM (active) in experiment [25].

Consider `Cc1ccccc1C(=O)c1ccc(Nc2ccc(Br)cc2N)cc1Cl`, for which the Potency result in experiment [12], in [13], in [14] and in [15] was “inactive” in each case. The Potency in experiment [22] was 24100 nM (active).

`CN1CCN(Cc2ccc(NC(=O)Nc3ccc(Oc4cc(NC(=O)C5CC5)ncn4)cc3)cc2C(F)(F)F)CC1`: the Potency in experiment [12] is 2430 nM (active); in experiment [13], 1530 nM (active); in [14] it was 968 nM (active); in experiment [15], 1720 nM (active); in experiment [17], 1000 nM (active).
